FLuc inh-1 = Photinus pyralis luciferase inhibition; AID 1347043; purified P. pyralis luciferase, luminescence, biochemical; 2.5% of 76,000 active; Potency, µM (doses to about 115 µM), most hits filed as inhibitors; P08659; further: on the % scale 0 is the no-effect control and ±100 the full control effect; nearly all actives have a fitted effect of over 65% in size
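Purified 10nM P. pyralis luciferase with 10uM D-luciferin and 10uM ATP in 50mM Tris acetate pH 7.5, 10mM Mg acetate, 0.01% Tween-20, 0.05% BSA. qHTS titration; luminescence read by CCD imager.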
hNpr1 antagonist = blocks ANP-stimulated signaling of human Npr1 receptor | P16066 | HEK293 hNpr1 GloSensor cGMP, ANP-stimulated luminescence | Potency, µM (highest dose often 46.3 µM), for the others: top-dose activity change, negative = inhibition, usual class: inhibitors | 1.6% of 76,000 active | AID 1347048; calls by dose curve; further: on the % scale 0 is the no-effect control and ±100 the full control effect; nearly all actives have a fitted effect of over 60% in size
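HEK293 cells stably expressing human Npr1 and cGMP GloSensor pGS-40F, loaded 2 h with 2% GloSensor reagent, given compound 30 min at room temperature. Luminescence read before and 20 min after 0.1 nM hNppA.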
3T3 cytotox = NIH 3T3 cell cytotoxicity. NIH 3T3 viability, CellTiter-Glo ATP luminescence, 48-72 h. Potency, µM (top dose mostly 96.7 µM), for inactives: at the top dose activity change, negative = cytotoxicity, hits mostly inhibitors. 4.3% of 94,000 active. AID 1345082; further: on the % scale 0 is the no-effect control and ±100 the full control effect; nearly all actives have a fitted effect of over 55% in size
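Cytotoxicity was measured by CellTiter-Glo ATP luminescence after 48 or 72 h compound exposure at 37 °C. Mouse NIH 3T3 fibroblasts were seeded at 400 cells/well and dosed by 23 nL pin transfer.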
GPT2 inh = blocks human glutamate pyruvate transaminase 2; Recombinant GPT2, coupled pyruvate oxidase/HRP Amplex Red fluorescence; Potency, µM (highest dose often 57.7 µM), without a hit: at the top dose activity change, negative = inhibition, usual class: inhibitors; 0.25% of 100,000 active; further: on the % scale 0 is the no-effect control and ±100 the full control effect; nearly all actives have a fitted effect of over 60% in size
Target sequence (Q8TD30 whole entry, looked up): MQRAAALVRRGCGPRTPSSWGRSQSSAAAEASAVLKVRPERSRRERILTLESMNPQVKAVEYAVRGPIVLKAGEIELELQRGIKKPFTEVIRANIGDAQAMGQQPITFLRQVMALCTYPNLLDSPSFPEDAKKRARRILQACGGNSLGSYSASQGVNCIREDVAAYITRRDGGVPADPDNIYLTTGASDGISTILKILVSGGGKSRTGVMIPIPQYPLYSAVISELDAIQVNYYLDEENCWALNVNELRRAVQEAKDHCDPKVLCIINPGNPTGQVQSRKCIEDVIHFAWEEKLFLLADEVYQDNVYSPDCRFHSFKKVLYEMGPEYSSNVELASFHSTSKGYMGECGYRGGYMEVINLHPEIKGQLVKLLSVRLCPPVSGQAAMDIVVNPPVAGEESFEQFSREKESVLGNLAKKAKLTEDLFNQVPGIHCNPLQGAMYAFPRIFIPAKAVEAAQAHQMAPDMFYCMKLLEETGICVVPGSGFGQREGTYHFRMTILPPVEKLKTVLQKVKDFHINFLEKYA
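Fluorescence of coupled pyruvate oxidase/HRP/Amplex Red system (50uM Amplex, 30 min, dark) reports pyruvate formed by GPT2. Enzyme reaction: 10ng/uL GPT2, 2mM L-alanine, 250uM a-KG, 30 min room temperature, pH 7.5; 50uM AOA control.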
HEK293 tox = cytotoxic compounds in HEK 293 cells; AID 1345083; 6.6% of 94,000 active; Potency, µM (top dose mostly 115 µM), for inactives: at the highest dose activity change, negative = cytotoxicity, actives largely listed as inhibitors; HEK 293 viability, ATP luminescence (CellTiter-Glo), 48-72 h; further: on the % scale 0 is the no-effect control and ±100 the full control effect; nearly all actives have a fitted effect of over 60% in size
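Cells seeded first (HEK 293, 250 cells/well), then compound added by pintool. Incubation ran 48 or 72 hr at 37 degree Celsius. CellTiter-Glo was added and luminescence imaged after 10 min at room temperature.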
FLuc SDR no ATP = binders stabilizing firefly luciferase, without ATP; shares compounds with FLuc inh-1; Purified FLuc-C-HiBiT, Nano-Glo HiBiT luminescence, no ATP; Potency, µM (series often up to 32.7 µM), without a hit: at the highest dose activation (signal gain), most hits filed as activators; 7.8% of 1,300 active; further: nearly all actives have a fitted effect of over 55% in size
FLuc SDR ATP = stabilizes firefly luciferase with ATP present; shares compounds with FLuc inh-1; purified FLuc-C-HiBiT + ATP, HiBiT complementation luminescence; Potency, µM (highest dose often 32.7 µM), without a hit: at the top dose activation (gain of signal), most hits filed as activators; 8.7% of 1,300 active; AID 1963319;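 further: signal reports ligand binding via conformational change of the enzyme rather than luciferase catalysis; % of control where 0% means no effect; nearly all actives have a fitted effect of over 55% in size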
FLuc inh-2 = inhibitors of firefly luciferase enzymatic activity; Potency, µM (titrated, usually from 32.7 µM), without a hit: top-dose activity change, negative = inhibition, hits mostly inhibitors; purified FLuc-C-HiBiT enzyme, luciferin luminescence; 42% of 1,300 active; shares compounds with FLuc inh-1; AID 1963320; further: on the % scale 0 is the no-effect control and ±100 the full control effect; nearly all actives have a fitted effect of over 70% in size
An asterisk follows results filed as active; i = inactive; ? = inconclusive; nt = no result given; [ ] = dose if it differs, or a comment. Most compounds without a hit are left out; they make up all but 10% or so of the library. Unless noted, the call rests on the fitted dose curve; in most records, active means well fitted curve in the direction sought with a large enough effect; inconclusive means small, poorly fitted or top-dose-only effect, or another doubt; inactive means no such curve, though single readings can be large; an effect the other way counts as inactive or inconclusive. Potency means the concentration at half of the fitted maximal effect.

SMILES	FLuc inh-1	hNpr1 antagonist	3T3 cytotox	GPT2 inh	HEK293 tox	FLuc SDR no ATP	FLuc SDR ATP	FLuc inh-2
COc1ccc(-c2nc3ccc(NS(C)(=O)=O)cc3o2)cc1	nt	nt	nt	nt	nt	19%	15%	?
COc1cccc(-c2ccc(C(=O)N3CCC(NC(=O)c4ccccc4F)CC3)cc2)c1	nt	nt	?	i	?	nt	nt	nt
COc1ccc(-c2nn(-c3ccccc3C)cc2CN2CCCN(C)CC2)cc1F	i	5%	?	-12%	?	nt	nt	nt
COc1ccc(CCNC(=O)c2cn3cc(-c4cccc(OC)c4)sc3n2)cc1	nt	nt	?	-5%	?	nt	nt	nt
CSc1ccc(/C=C/c2nc3ccccc3n2S(=O)(=O)c2cccc(Cl)c2)cc1	nt	nt	nt	nt	nt	2µM*	?	0.56µM*
CCOC(=O)C1CCN(C(=O)c2nc3sccn3c2-c2cccc(C#N)c2)CC1	nt	nt	-29%	?	-17%	nt	nt	nt
Cc1ccc2nc(-c3ccc(NC(=O)COc4ccc(Cl)c(C)c4)cc3)sc2c1	nt	nt	nt	nt	nt	16%	10%	-11%
O=C(O)c1ccc(-c2noc(-c3ccc(C(F)(F)F)cc3)n2)cc1	nt	nt	nt	nt	nt	?	0.44µM*	0.31µM*
O=C(c1cn(Cc2ccccc2F)nn1)N1CCC(O)(c2cccc(C(F)(F)F)c2)CC1	i	-11%	?	0%	?	nt	nt	nt
Cc1ccc2nc(-c3ccc4nc(-c5ccc(NC(=O)c6cccc(Cl)c6)cc5)sc4c3)sc2c1S(=O)(=O)O	nt	nt	nt	nt	nt	2%	3%	?
CCC(=O)N1Cc2ccccc2CC2(CCN(CC3CCNC3)CC2)C1 (centres undefined)	nt	nt	i	i	i	nt	nt	nt
CC(C)CC(=O)N1CCOCC12CCN(Cc1cccc(C#N)c1)CC2	i	-1%[70.6 µM]	-12%[138 µM]	i	?	nt	nt	nt
Cc1cccc(CN2CCCCCCN(C)C(=O)[C@@H]3CCC[C@@H]32)c1	i	-13%	?	-21%	?	nt	nt	nt
CCc1ccccc1NC(=O)c1nnn(-c2ccc(F)cc2)c1C	nt	nt	nt	nt	nt	30%	19%	?
O=C(c1ccccc1C(F)(F)F)N1CCOc2c(cc(-c3nc4ccccc4s3)cc2OC2CCOC2)C1 (centres undefined)	nt	nt	nt	nt	nt	12%	8%	3%
CCOc1cccc(-c2nc(C3CCOC3)no2)c1 (centres undefined)	13µM*	1%	1%	4%	i	13%	11%	-3%
COc1ccccc1-n1c(=O)c(C(=O)N2CCN(C(=O)Cc3ccccn3)CC2)nc2cccnc21	nt	nt	-7%	-3%	2%	nt	nt	nt
Cc1cc2nc3n(c(=O)c2n1CC(=O)NC1CCC(C)CC1)CCCCC3 (centres undefined)	i	-6%	?	i	1%	nt	nt	nt
COc1ccc(-c2nc(-c3c(C)noc3C)cc3c2cc(C)n3C)cn1	i	-12%[70.6 µM]	?	?	?	nt	nt	nt
COC(=O)C1=C(C)N=C2SC=C(CC(=O)NCc3ccccc3)N2C1c1cccc(F)c1 (centres undefined)	i	-25%	?	i	?	nt	nt	nt
COc1cc(OC)c(NC(=O)Cn2c(SCc3ccccc3F)nc3cccnc32)cc1Cl	nt	nt	nt	nt	nt	18%	12%	-8%
O=C(C1CCCN1C(=O)NC1CCCC1)N1CCC(c2ccccc2)CC1 (centres undefined)	nt	nt	?	-29%	-18%	nt	nt	nt
Cc1c(C(=O)Nc2cccc(-c3nc4ccccc4s3)c2)oc2ccc(F)cc12	nt	nt	nt	nt	nt	12%	8%	-14%
COc1ccc(CNC(=O)C2CCN(C(=O)c3ncn4c3COC(c3ccc(C)cc3)C4)CC2)cc1 (centres undefined)	40µM*	-10%	-14%	i	-18%	nt	nt	nt
Cc1oc(C(C)C)cc1C(=O)N1CC[C@](C)(O)[C@@H](O)C1	i	2%	0%	5%	3%	nt	nt	nt
SMILES	FLuc inh-1	hNpr1 antagonist	3T3 cytotox	GPT2 inh	HEK293 tox	FLuc SDR no ATP	FLuc SDR ATP	FLuc inh-2
CCCCC(=O)Nc1cc(-c2nc3ccccc3s2)ccc1C	nt	nt	nt	nt	nt	18%	10%	-6%
O=S(=O)(c1cccc(Cl)c1)n1c(/C=C/c2ccccc2Cl)nc2ccccc21	nt	nt	nt	nt	nt	1.6µM*	?	0.18µM*
O=C(c1ccc(C(F)(F)F)cc1)N1CCc2nc(-c3ccccc3)nc(-c3ccc(Cl)cc3)c2C1	i	5%	?	-2%	?	12%	10%	2%
CCCCOc1nc(N)c2[nH]c(=O)n(Cc3cccc(CC(=O)OC)c3)c2n1	nt	nt	nt	nt	nt	11%	7%	2%
CN(C)CCNC(=O)c1nc(-c2cccc(N3CCOCC3)c2)cc2c1ccn2C	i	3%[70.6 µM]	?	1%[88.5 µM]	?	nt	nt	nt
CCCN1CCC(N2CCC3(CC2)CC(C(=O)N2CCOCC2)N(C)C3)CC1 (centres undefined)	nt	nt	-21%	2%	-2%	nt	nt	nt
NC(=O)c1cccc(-c2cc3c(cn2)CN(Cc2ccccc2)CCN3)c1	14µM*	-2%[70.6 µM]	-20%[138 µM]	3%[88.5 µM]	?	17%[49.3 µM]	12%[49.3 µM]	?
CC1(NC(=O)C2CC2)CN(Cc2nc(-c3ccccc3)cs2)C1	13µM*	?	?	-20%[88.5 µM]	-29%[172 µM]	16%[49.3 µM]	13%[49.3 µM]	?
COc1ccc(-c2nc3cc(F)ccc3s2)cc1OC	nt	nt	nt	nt	nt	20%[3.62 µM]	14%[3.62 µM]	?
O=C(NCc1ccccc1Cl)C1CCN(C(=O)c2ncn3c2COC(c2ccc(F)cc2)C3)CC1 (centres undefined)	?	5%	i	1%	0%	nt	nt	nt
Cc1ccc(C(=O)Nc2ccc3oc(-c4cccnc4)nc3c2)c(Cl)c1	nt	nt	nt	nt	nt	17%	15%	?
Cn1ccc2c(C(=O)NCc3cccnc3)nc(-c3cccnc3)cc21	i	-12%[70.6 µM]	25µM*	2%[88.5 µM]	-26%[172 µM]	nt	nt	nt
O=C(c1ccc(Cl)cc1)N1CCC2(C1)C(=O)N(CCc1ccccc1)c1ccccc12 (centres undefined)	nt	nt	?	1%	?	nt	nt	nt
COc1ccc(CC(=O)N2Cc3ccccc3CC3(CCN(C)CC3)C2)cc1	nt	nt	-10%	i	-9%	nt	nt	nt
CN(C)c1cccc(-c2ncc3c(n2)OCCN(c2ccccc2)C3=O)c1	1.6µM*	-30%[70.6 µM]	?	2%[88.5 µM]	?	?	?	13µM*
Cc1cc(O)c2c(c1)C(=O)c1cc(O)cc(O)c1C2=O	nt	nt	nt	-20%	nt	nt	nt	nt
CC(C)(CC(=O)O)CC(=O)N1Cc2[nH]cnc2C[C@H]1c1nc(Cc2ccccc2)no1	i	14%[70.6 µM]	0%[174 µM]	-3%[88.5 µM]	1%[172 µM]	8%[49.3 µM]	7%[49.3 µM]	-2%[49.3 µM]
